# The supplement of paper PMC4166925
# ± gives the standard deviation of the averaged measurements. Whole data set: some 33,000 sequences, median “E-score (dimensionless, -0.5 to 0.5)” near -0.049, cut for the highest 2% near 0.37. Many of the other results were omitted from the sample, so the highest values are more common in it than they were.
# Tested on: T1, PmTbr T-box DNA-binding domain (GST fusion)
# T1 sequence: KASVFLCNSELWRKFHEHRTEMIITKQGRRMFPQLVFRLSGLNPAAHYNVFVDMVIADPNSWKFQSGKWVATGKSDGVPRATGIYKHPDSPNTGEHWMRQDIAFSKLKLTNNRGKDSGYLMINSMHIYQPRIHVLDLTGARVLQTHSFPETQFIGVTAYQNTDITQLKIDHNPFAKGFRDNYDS
# Test: PBM E-score of 8-mer (E-score (dimensionless, -0.5 to 0.5)); Tbr is Tbrain of the sea star Patiria miniata (Pm) or the sea urchin Strongylocentrotus purpuratus (Sp); higher = stronger binding preference
# Conditions: the construct has about 5 more residues each side
# In short: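 Universal Agilent oligonucleotide arrays, made double-stranded by primer extension, were incubated with 200 nM GST-fused Tbr T-box DNA-binding domain in PBS (pH 7.5). The protein was expressed in BL21 E. coli at 20 °C and purified by glutathione affinity chromatography. After scanning and quantification, the Universal PBM Analysis Suite assigned an enrichment E-score to each ungapped 8-mer, averaged over duplicate arrays.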
row,Sequence,PBM E-score of 8-mer
1,ATGAGGTC,-0.00428 ± 0.033
2,ACATTACC,-0.144 ± 0.023
3,CAGTGTCA,0.31 ± 0.017
4,CATCGCAC,0.373 ± 0.023
5,AGGAGAAA,-0.109 ± 0.19
6,AACTTCGA,0.0686 ± 0.023
7,GCTGGTTA,-0.0863 ± 0.064
8,AGTCACAG,0.135 ± 0.054
9,CCACCTGC,0.299 ± 0.02
10,ACACGTCA,0.361 ± 0.0048
11,AGGACACG,-0.0089 ± 0.017
12,GTCGACAA,0.295 ± 0.022
13,GCTCGCCC,-0.213 ± 0.052
14,GACCTGAC,-0.0852 ± 0.017
15,AAGCGCGC,0.106 ± 0.015
16,TGTGCGAA,0.448 ± 0.0066
17,AGCACTTC,0.313 ± 0.012
18,GGTGCTAA,0.4753 ± 0.00081
19,CGCGAAAC,0.355 ± 0.0087
20,CCGTGTCG,0.144 ± 0.045
21,GAGTGACC,-0.0846 ± 0.0063
22,GATACAGA,-0.189 ± 0.0045
23,CGAATTCC,-0.164 ± 0.079
24,AATTGGCA,0.247 ± 0.036
25,CTCCTTGC,-0.127 ± 0.067

row,Sequence,PBM E-score of 8-mer
1,CTCCACAC,0.341 ± 0.0092
2,CTGTCATA,0.151 ± 0.011
3,CACCTTTC,0.411 ± 0.034
4,ACCTACTG,0.0087 ± 0.021
5,CCCCCAGA,-0.116 ± 0.043
6,ACCTTATA,0.221 ± 0.084
7,TACTGACA,0.1838 ± 0.00074
8,CAAAGGTC,-0.13 ± 0.039
9,CCCTTGGA,-0.13 ± 0.033
10,ATCTGTGA,0.282 ± 0.0073
11,ACTCACCG,-0.0077 ± 0.1
12,CGTGCTCC,-0.172 ± 0.017
13,AACTCTCG,-0.128 ± 0.018
14,GACCTCTA,-0.259 ± 0.07
15,ATGTCCAG,-0.0643 ± 0.0044
16,AAATCTAG,-0.091 ± 0.019
17,GACACCCA,0.388 ± 0.032
18,CCTAACAA,0.184 ± 0.055
19,CTACAGAA,0.0244 ± 0.029
20,TGTGAACA,0.4216 ± 0.0014
21,ACTTGCGG,-0.0023 ± 0.035
22,GAGGTGTA,0.44018 ± 0.00028
23,ACTCGCGC,0.29 ± 0.014
24,TAGCGCGA,0.3803 ± 0.0017
25,CAGCATTA,-0.0723 ± 0.024

row,Sequence,PBM E-score of 8-mer
1,TCGACACA,0.319 ± 0.016
2,AGGTGGCA,0.436 ± 0.0087
3,ACCTGTGC,0.0647 ± 0.0069
4,AGATAGCT,-0.0197 ± 0.1
5,AAAGGTGC,0.422 ± 0.015
6,AAGTTGGA,-0.0116 ± 0.045
7,GGTGTTAC,0.4752 ± 0.00012
8,AAGGCCGA,-0.191 ± 0.09
9,ATTGGGTC,-0.0189 ± 0.031
10,GCCACACA,0.279 ± 0.031
11,AATCTCTC,-0.0609 ± 0.011
12,GTAGGAAA,-0.0915 ± 0.041
13,GTGCGATA,0.4351 ± 0.0025
14,CCAGTTCA,-0.052 ± 0.044
15,ATAGCTAG,-0.0742 ± 0.12
16,ACGTGATG,0.137 ± 0.028
17,CACCTCGC,0.458 ± 0.0073
18,GACACCTA,0.48906 ± 2.8e-05
19,TAACCTCA,-0.152 ± 0.0019
20,AATGCTGG,-0.209 ± 0.026
21,CCACTCCG,-0.01631 ± 0.00014
22,AACAACTG,0.236 ± 0.0091
23,CTGCCAAA,0.186 ± 0.061
24,GCACCTCC,0.4324 ± 0.002
25,AAGGTTTC,0.0322 ± 0.0076

row,Sequence,PBM E-score of 8-mer
1,ACGCGTGA,0.38 ± 0.012
2,AGGTTCTC,0.0874 ± 0.028
3,AGTTGTTA,0.388 ± 0.011
4,CCTCGCAG,0.0735 ± 0.061
5,GGGTGAGA,0.406 ± 0.009
6,ATGCAATA,-0.341 ± 0.0082
7,ACTAGCAC,0.381 ± 0.013
8,ATCACTTC,0.293 ± 0.015
9,CACACATG,0.352 ± 0.0023
10,GCTCACAA,0.132 ± 0.037
11,TCGAAGCA,-0.141 ± 0.0046
12,AATTCGCT,0.00911 ± 0.0077
13,CCAACACA,0.241 ± 0.023
14,ATTCTCAA,0.115 ± 0.051
15,AGTGAGAG,0.312 ± 0.022
16,ACTGGCAC,0.264 ± 0.015
17,CGTCACCC,0.373 ± 0.021
18,ATGTGTGA,0.4845 ± 0.00059
19,CATAGATA,-0.161 ± 0.051
20,AGCGCGAA,0.392 ± 0.014
21,ATGCCAGC,-0.0462 ± 0.0027
22,ATTTCACA,0.426 ± 0.013
23,GTGTGCGA,0.3565 ± 0.0019
24,CACCTGTA,0.391 ± 0.009
25,ATCACACA,0.418 ± 0.01

row,Sequence,PBM E-score of 8-mer
1,ACTTGGCA,0.239 ± 0.015
2,AGGTGTTG,0.4891 ± 0.0019
3,AGCGAAAA,0.0819 ± 0.093
4,TATGTGAA,0.11 ± 0.1
5,AGGTGAGC,0.303 ± 0.042
6,AGGCGAAA,-0.0128 ± 0.028
7,ACGAAGCT,-0.143 ± 0.014
8,AACACGCT,0.197 ± 0.011
9,AGCCAGAG,-0.0902 ± 0.046
10,GGTGAAAA,0.2007 ± 0.0014
11,GGAGCATA,-0.0893 ± 0.017
12,ATTGCTCG,-0.0286 ± 0.034
13,CTGTTAAC,0.281 ± 0.055
14,AAGTGAGA,0.429 ± 0.0088
15,CGCTTTCA,0.0848 ± 0.014
16,AGACCTGA,-0.102 ± 0.055
17,TTAGTGAA,-0.048 ± 0.037
18,CACACATA,0.365 ± 0.021
19,CTTGGCAC,0.352 ± 0.016
20,AGCGCGAG,0.319 ± 0.011
21,AATGGCGA,0.163 ± 0.021
22,GGTGCGAA,0.48957 ± 0.00016
23,CGGTCAAA,-0.18 ± 0.0046
24,GACACCAC,0.393 ± 0.016
25,AGAAGTCC,0.0869 ± 0.022

row,Sequence,PBM E-score of 8-mer
1,GGGTTCGA,-0.0834 ± 0.013
2,CACACTTA,0.4445 ± 0.0038
3,AGAAAGCC,-0.195 ± 0.021
4,ATAGGCAT,-0.337 ± 0.021
5,ATGCGATC,-0.0333 ± 0.042
6,GTGTTACA,0.386 ± 0.013
7,AGCCTAGC,-0.00521 ± 0.12
8,AAGTGAGG,0.2407 ± 0.0011
9,GCAACAAC,0.0808 ± 0.019
10,CTAGCCAG,-0.185 ± 0.027
11,TCCTAGAA,-0.0822 ± 0.13
12,GACATCGA,-0.0159 ± 0.0023
13,ATTAGCGG,0.121 ± 0.025
14,AAGTGTCT,0.329 ± 0.022
15,GGCGATAA,0.276 ± 0.048
16,GCTCTATA,-0.25 ± 0.048
17,ACGGTGTG,0.324 ± 0.012
18,AACTGACG,0.102 ± 0.036
19,ATTCCTCG,-0.0674 ± 0.053
20,AGGCCTGG,-0.293 ± 0.041
21,ACAGCGCA,-0.0538 ± 0.03
22,GCCAGTCA,0.0625 ± 0.0016
23,GGAGGTGA,0.4036 ± 0.0026
24,CCTTCGGA,-0.0659 ± 0.042
25,GGTAACAA,0.198 ± 0.056

row,Sequence,PBM E-score of 8-mer
1,GAGCTTCA,-0.137 ± 0.0098
2,ACAAGAGG,-0.108 ± 0.048
3,GACCTGCC,0.148 ± 0.0062
4,AAGTTTCT,0.101 ± 0.091
5,CCCTAATA,-0.219 ± 0.027
6,ACGTGCGA,0.4433 ± 0.0027
7,ACACCCGG,0.3462 ± 0.00071
8,CAACCGTG,0.216 ± 0.013
9,GACACGTA,0.317 ± 0.029
10,GGCGTTAA,0.377 ± 0.024
11,GGAGTGGA,-0.0457 ± 0.03
12,GATATCCC,-0.147 ± 0.05
13,GCTTGCGA,0.105 ± 0.024
14,GCTATCTA,-0.0532 ± 0.092
15,ATTGACAC,0.412 ± 0.0065
16,ATGACGAA,-0.065 ± 0.04
17,CTTAACAC,0.434 ± 0.013
18,ACAAGGTC,0.1572 ± 0.00086
19,GTGTGAGA,0.4583 ± 0.0027
20,TGTCTAAA,-0.0695 ± 0.011
21,GGGTGCAA,0.31 ± 0.0046
22,ATTTAAGC,-0.191 ± 0.065
23,AGTGACCA,0.0489 ± 0.11
24,GCATATAC,-0.081 ± 0.0014
25,AGGTGGTG,0.385 ± 0.042
